SMILES strings stand for the structures. Results filed as inconclusive are left out. Active and inactive are the calls of the source. Unless noted, the call rests on the fitted dose curve; in most records, active means well fitted curve in either direction with a large enough effect (not every such curve was filed as active); inconclusive means small, poorly fitted or top-dose-only effect, or another doubt; inactive means flat fitted curve, though single readings scatter.

Test [1] addresses Lysosomal acid glucosylceramidase (Homo sapiens) (UniProt P04062). Kind of test: Glucocerebrosidase-p2 (AID 348; in the data active means potency below about 10 µM; further: potency means the concentration at half of the fitted maximal effect). Particulars: purified GBA, blue fluorogenic substrate, 40 min. A digest of the protocol:
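Normal human glucocerebrosidase (0.2 nM) with blue fluorogenic substrate (80 uM final) in citrate/phosphate pH 5.9 with 10mM sodium taurocholate, 0.01% tween-20; 40 min RT, NaOH/glycine stop; fluorescence Ex 365/Em 440; AC50 from a titration from 0.6 nM upwards.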

Test [2] in a line: AP1 Signaling Pathway (AID 357).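 Further: ME-180 reporter cells stimulated with EGF at its EC50 level; on the % scale 0 is the no-effect control and ±100 the full control effect.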 The following applies: ME-180 AP-1-bla reporter, EGF-induced, beta-lactamase ratio, 5 h; at 7.69 µM (top of the series) unless noted. A digest of the protocol:
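Beta-lactamase reporter under AP-1 response element, ME-180 background. Stimulus: EC50 EGF. Compound exposure 5 h, 37 °C. Detection: CCF4, 2.5 h RT, 460/530 nm. Values: AC50 from titration.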

For test [3], the target named is Cytochrome P450 1A2 (Homo sapiens) (UniProt P05177). Kind of test: p450-cyp1a2 (AID 410; calls by dose curve; further: potency means the concentration at half of the fitted maximal effect). Particulars: recombinant CYP1A2, luciferin-ME demethylation, luminescence; series mostly up to 57 µM. A digest of the protocol:
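O-Demethylation of luciferin 6' methyl ether by human CYP1A2 is monitored as luciferase luminescence. Substrate sits at Km (100uM); enzyme is 20nM. Values are scaled to 57 uM furafylline as maximal inhibition.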

Test [4] can be described thus: NFAT Signaling Pathway (AID 444).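 Further: carbachol stimulus at about its EC50 of 1 µM final; on the % scale 0 is the no-effect control and ±100 the full control effect.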 The following applies: Jurkat NFAT-bla M1, carbachol, beta-lactamase ratio, 5 h; at 7.69 µM (top of the series) unless noted. A digest of the protocol: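 Jurkat cells with NFAT-driven β-lactamase reporter and co-expressed M1 receptor, stimulated with carbachol (final 1 uM, ~EC50), compound titration, 5 h at 37 °C. CCF4 loaded 1 h at RT; 460/530 nm ratio gave %activity and AC50.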

Test [5] is described as follows: Stat Signaling Pathway (AID 446).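 Further: ME-180 cervical cancer cells given 40 pM IL-6 alongside compound; SIE-controlled beta-lactamase reporter measured as 460/530 nm FRET emission ratio; on the % scale 0 is the no-effect control and ±100 the full control effect.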 The following applies: ME-180 (cervical carcinoma) SIE beta-lactamase reporter, IL-6 stimulated, 5 h; at 7.69 µM (top of the series) unless noted. A digest of the protocol: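 FRET read-out (405 nm excitation, 460/530 nm emission) of a beta-lactamase reporter under a STAT-inducible element in ME-180 cervical carcinoma cells. Cells with compound receive 40 pM IL-6 for 5 h. Values are normalised to AC90 stimulation and AC90 JAK-inhibitor controls.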

Test [6] concerns the target Glucocorticoid receptor (Homo sapiens) (UniProt P04150). Kind of test: GR-EFC Redistribution (AID 451; calls by dose curve; further: potency means the concentration at half of the fitted maximal effect). Particulars: CHO-K1 GR-EFC translocation, beta-gal luminescence, 2 h. A digest of the protocol: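 CHO-K1 cells expressing nuclear EA and GR-ED fragments of b-gal; compounds titrated up to 46 uM final, 2 h at 37 C. GR nuclear translocation read as complemented b-gal luminescence after 1 h RT detection.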

The target in test [7] is Mitogen-activated protein kinase 10 (Mus musculus) (UniProt Q61831). Kind of test: JNK3 AlphaScreen Assay (AID 530).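 Further: kinase came from lysate of stimulated human HepG2 cells; signal reports phosphorylation of biotinylated GST-cJun 1-79 at Ser73 with 10 µM ATP; on the % scale 0 is the no-effect control and ±100 the full control effect.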 Particulars: JNK3 lysate, c-Jun phosphorylation; series mostly up to 57.1 µM. A digest of the protocol: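 Activity was read by AlphaScreen after JNK3-containing HepG2 lysate (cytokine pre-activated) phosphorylated biotinylated GST-cJun with 10 uM ATP at room temperature. Phospho-Ser73 cJun antibody with Protein-A acceptor beads provided detection.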
In general terms: Bead proximity is the source of the signal in Alpha formats.

For test [8], the target named is 3',5'-cyclic-AMP phosphodiesterase 4B (Homo sapiens) (UniProt Q07343). Kind of test: qHTS Assay for Inhibitors of PDE-IV (AID 607; active means well fitted activation curve with a large enough effect in the main read-out, with a control signal flat, not every such curve was filed as active; further: % of control where 0% means no effect). The following applies: HEK293 ACTOne CNG channel cells, membrane potential fluorescence; series mostly up to 22.9 µM. A digest of the protocol: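 Cell-based read-out of cAMP via a modified cyclic nucleotide-gated channel and membrane potential dye (535/590 nm) in HEK293 cells expressing PDE4 endogenously. Compounds tested up to 22.9 uM final; 100 uM RO 20-1724 reference.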
3',5'-cyclic-AMP phosphodiesterase 4B (Homo sapiens), sequence (Q07343 whole entry, looked up): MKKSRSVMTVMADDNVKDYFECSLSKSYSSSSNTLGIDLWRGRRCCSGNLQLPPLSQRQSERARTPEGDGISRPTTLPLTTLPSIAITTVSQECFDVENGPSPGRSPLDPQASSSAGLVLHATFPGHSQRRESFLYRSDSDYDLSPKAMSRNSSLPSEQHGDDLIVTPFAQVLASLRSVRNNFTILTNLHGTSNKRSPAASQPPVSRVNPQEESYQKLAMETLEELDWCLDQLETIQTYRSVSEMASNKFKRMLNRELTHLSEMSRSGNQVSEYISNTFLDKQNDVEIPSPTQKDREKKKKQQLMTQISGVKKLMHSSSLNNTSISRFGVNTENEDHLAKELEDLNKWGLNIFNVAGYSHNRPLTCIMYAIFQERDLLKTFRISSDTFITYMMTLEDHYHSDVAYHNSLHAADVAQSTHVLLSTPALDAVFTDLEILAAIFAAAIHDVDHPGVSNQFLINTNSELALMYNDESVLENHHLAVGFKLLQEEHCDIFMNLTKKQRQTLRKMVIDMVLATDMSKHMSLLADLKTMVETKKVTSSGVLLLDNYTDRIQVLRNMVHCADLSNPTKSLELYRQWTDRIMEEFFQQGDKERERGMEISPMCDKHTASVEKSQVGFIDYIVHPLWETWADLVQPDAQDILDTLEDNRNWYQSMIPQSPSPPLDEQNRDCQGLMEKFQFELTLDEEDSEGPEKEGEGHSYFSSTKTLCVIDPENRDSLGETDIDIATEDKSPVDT
On the technique in general: Quantitative high-throughput screening tests each substance at several concentrations.

Test [9] concerns the target Cytochrome P450 3A4 (Homo sapiens) (UniProt P08684). As to the kind of experiment: qHTS Assay for Activators of Cytochrome P450 3A4 (AID 885; active means well fitted curve in the direction sought with a large enough effect; an effect the other way counts as inactive or inconclusive; further: nearly all actives have a fitted effect of over 65% in size). The following applies: recombinant CYP3A4, Luciferin-PPXE luminescence, 60 min; series mostly up to 57.1 µM. A digest of the protocol: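 Luminescent readout of luciferin formed from 25 uM Luciferin-PPXE (KM level) by 20 nM CYP3A4 in 200 mM KPO4, with 60 min NADPH-driven reaction at room temperature after 10 min compound exposure. Ketoconazole (57 uM) defined 100% inhibition.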

Test [10] addresses Cytochrome P450 2D6 (Homo sapiens) (UniProt P10635). Kind of test: qHTS Assay for Inhibitors and Substrates of Cytochrome P450 2D6 (AID 891; active means well fitted curve in the direction sought with a large enough effect; an effect the other way counts as inactive or inconclusive; further: potency means the concentration at half of the fitted maximal effect; nearly all actives have a fitted effect of over 60% in size). Particulars: recombinant CYP2D6, luciferin-ME EGE luminescence; series mostly up to 57.1 µM. A digest of the protocol: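 Luminescent read-out of luciferin formed by 5 nM human CYP2D6 demethylating 30 uM Luciferin-ME EGE (Km level) over 60 min at room temperature after NADPH regeneration addition. Data normalized to full inhibition by 1.43 uM quinidine.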

The nature of test [11]: qHTS Assay for Lipid Storage Modulators (AID 1519; calls by dose curve). Particulars: Drosophila S3 cells, BODIPY lipid droplet/cell ratio, laser cytometry, cells loaded with oleic acid; for activity change, negative = inhibition: at 57.5 µM (top of the series). A digest of the protocol: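 Cells seeded at 5,000 per well were treated with compounds over a concentration series and loaded with oleic acid (400 uM, as added). Lipid droplet fluorescence (488 nm excitation, 500-530 nm channel) was read by laser-scanning cytometry and normalized to 20 uM Triacsin C.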

Test [12] can be described thus: Primary qHTS for small molecule stabilizers of the endoplasmic reticulum resident proteome: Secreted ER Calcium Modulated Protein (SERCaMP) assay (AID 1508630; active means well fitted curve in the direction sought with a large enough effect; an effect the other way counts as inactive or inconclusive; further: on the % scale 0 is the no-effect control and ±100 the full control effect). The following applies: SH-SY5Y GLuc-SERCaMP (Gaussia luciferase released on ER calcium loss) secretion, thapsigargin, luminescence; series mostly up to 38.4 µM. A digest of the protocol:
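The SH-SY5Y reporter protocol was run at 3 concentrations up to 38.3 uM (primary) or 11 concentrations (follow-up): 16 h compound, 100 nM thapsigargin for 4 h, then extracellular luciferase luminescence.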

The target of test [13] is Cytochrome P450 2C19 (Homo sapiens) (UniProt P33261). Kind of test: qHTS Assay for Inhibitors and Substrates of Cytochrome P450 2C19 (AID 899; active means well fitted curve in the direction sought with a large enough effect; an effect the other way counts as inactive or inconclusive; further: on the % scale 0 is the no-effect control and ±100 the full control effect; nearly all actives have a fitted effect of over 60% in size). The following applies: recombinant CYP2C19, luciferin-H EGE luminescence; series mostly up to 57.1 µM. A digest of the protocol:
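Luminescent read-out of luciferin formed from Luciferin-H EGE (10uM, equal to KM). Enzyme 5nM in 50mM KPO4; compound added, 10 min at 37C, then NADPH regenerating system for 60 min at 37C. Full inhibition defined by 57uM ketoconazole.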

Setting [14] is: measured here: cell count channel max response.
Setting [15] is: measured here: lipid channel max response.

Cytochrome P450 1A2 (Homo sapiens), sequence (P05177 whole entry, looked up): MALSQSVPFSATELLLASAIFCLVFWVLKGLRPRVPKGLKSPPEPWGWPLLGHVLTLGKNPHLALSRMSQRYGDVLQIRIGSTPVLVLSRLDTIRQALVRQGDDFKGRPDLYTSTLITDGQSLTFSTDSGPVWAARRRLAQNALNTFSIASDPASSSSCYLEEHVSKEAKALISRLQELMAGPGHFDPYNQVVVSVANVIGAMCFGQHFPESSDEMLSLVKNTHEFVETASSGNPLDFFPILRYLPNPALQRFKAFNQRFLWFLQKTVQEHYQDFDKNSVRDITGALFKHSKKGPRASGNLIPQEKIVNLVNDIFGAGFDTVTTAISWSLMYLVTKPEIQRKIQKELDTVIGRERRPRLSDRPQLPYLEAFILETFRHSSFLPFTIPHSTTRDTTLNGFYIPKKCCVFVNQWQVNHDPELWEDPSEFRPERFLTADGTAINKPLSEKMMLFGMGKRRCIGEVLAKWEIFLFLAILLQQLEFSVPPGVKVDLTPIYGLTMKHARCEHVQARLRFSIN
Lysosomal acid glucosylceramidase (Homo sapiens), sequence (P04062 whole entry, looked up): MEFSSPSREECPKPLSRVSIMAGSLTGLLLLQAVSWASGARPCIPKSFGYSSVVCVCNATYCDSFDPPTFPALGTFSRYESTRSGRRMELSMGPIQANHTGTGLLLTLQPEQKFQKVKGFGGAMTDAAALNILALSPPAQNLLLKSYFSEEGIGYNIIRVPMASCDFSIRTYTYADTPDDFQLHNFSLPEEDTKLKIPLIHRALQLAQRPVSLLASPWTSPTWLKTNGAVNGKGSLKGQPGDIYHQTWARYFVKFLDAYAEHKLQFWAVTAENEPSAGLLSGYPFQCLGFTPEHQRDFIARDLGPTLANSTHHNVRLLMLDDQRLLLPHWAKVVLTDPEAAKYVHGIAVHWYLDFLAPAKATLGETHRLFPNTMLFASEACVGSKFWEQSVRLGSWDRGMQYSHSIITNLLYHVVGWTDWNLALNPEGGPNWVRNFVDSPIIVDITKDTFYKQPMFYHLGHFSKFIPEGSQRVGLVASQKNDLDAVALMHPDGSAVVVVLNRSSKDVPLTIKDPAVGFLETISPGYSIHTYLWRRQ
Glucocorticoid receptor (Homo sapiens), sequence (P04150 whole entry, looked up, the tested form may be a part): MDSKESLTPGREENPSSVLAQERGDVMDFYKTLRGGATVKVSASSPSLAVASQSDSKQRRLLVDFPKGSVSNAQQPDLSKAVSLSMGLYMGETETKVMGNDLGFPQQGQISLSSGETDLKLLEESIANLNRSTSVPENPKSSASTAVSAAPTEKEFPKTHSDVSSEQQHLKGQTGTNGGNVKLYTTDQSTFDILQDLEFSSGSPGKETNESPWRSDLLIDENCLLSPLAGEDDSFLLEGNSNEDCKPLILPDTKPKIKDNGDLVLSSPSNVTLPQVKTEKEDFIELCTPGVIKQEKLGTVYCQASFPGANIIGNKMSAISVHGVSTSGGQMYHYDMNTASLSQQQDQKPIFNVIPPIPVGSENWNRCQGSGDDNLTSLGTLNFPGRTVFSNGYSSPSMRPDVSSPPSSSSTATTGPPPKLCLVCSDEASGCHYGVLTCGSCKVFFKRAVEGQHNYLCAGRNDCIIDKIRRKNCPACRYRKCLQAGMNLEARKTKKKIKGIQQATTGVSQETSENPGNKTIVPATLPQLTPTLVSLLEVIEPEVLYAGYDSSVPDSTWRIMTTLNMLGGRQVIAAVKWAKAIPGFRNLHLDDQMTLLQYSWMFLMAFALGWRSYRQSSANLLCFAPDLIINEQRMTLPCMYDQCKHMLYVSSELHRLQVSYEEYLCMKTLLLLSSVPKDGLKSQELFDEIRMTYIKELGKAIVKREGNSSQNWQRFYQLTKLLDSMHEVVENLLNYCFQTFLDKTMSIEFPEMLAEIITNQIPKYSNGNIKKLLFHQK
Cytochrome P450 3A4 (Homo sapiens), sequence (P08684 whole entry, looked up): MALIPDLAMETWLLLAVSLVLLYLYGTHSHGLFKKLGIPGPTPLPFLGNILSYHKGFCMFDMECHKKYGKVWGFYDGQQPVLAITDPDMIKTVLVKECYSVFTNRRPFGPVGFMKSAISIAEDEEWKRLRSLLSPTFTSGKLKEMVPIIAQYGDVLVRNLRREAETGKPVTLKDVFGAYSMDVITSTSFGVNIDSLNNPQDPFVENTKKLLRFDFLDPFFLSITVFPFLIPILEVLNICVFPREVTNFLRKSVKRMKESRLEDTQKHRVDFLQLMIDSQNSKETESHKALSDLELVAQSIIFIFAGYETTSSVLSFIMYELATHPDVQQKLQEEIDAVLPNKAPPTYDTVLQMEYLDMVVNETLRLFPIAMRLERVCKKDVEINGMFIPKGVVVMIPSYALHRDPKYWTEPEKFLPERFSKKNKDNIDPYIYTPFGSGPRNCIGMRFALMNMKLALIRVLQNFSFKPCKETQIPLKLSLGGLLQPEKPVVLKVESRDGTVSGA
Cytochrome P450 2D6 (Homo sapiens), sequence (P10635 whole entry, looked up): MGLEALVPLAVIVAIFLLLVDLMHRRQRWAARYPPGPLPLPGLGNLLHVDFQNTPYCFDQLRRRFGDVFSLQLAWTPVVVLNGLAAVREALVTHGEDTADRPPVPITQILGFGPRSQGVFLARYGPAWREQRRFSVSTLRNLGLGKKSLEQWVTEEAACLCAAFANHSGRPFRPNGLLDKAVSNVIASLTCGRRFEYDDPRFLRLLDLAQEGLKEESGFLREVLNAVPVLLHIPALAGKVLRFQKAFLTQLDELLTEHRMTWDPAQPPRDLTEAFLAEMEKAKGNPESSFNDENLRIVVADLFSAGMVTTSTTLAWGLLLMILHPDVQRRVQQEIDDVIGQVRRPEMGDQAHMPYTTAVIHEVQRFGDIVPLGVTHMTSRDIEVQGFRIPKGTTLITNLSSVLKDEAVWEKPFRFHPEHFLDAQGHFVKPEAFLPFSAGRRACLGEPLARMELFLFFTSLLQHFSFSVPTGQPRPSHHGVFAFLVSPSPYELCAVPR
Cytochrome P450 2C19 (Homo sapiens), sequence (P33261 whole entry, looked up): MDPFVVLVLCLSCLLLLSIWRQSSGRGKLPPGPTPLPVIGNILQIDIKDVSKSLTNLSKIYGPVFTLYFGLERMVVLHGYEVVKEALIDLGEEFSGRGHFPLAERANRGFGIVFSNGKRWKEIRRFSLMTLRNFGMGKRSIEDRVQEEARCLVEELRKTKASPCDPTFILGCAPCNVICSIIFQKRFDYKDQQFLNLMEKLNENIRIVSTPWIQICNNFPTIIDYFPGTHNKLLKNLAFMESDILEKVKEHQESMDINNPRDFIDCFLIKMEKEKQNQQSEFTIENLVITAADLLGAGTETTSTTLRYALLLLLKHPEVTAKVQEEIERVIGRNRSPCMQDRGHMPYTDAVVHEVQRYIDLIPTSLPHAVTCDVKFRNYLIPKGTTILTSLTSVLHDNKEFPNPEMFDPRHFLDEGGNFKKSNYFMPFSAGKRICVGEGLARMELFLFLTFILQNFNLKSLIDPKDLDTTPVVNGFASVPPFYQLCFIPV

Regarding `COc1ccccc1CN1CC[C@@]2(CCCN(C(=O)c3cccn3C)C2)C1`, the Potency in [1] was > 11.4 µM (inactive); in [6], > 46 µM (inactive); in test [10] it was 0.316 µM (active). Moreover, the activity change, negative = inhibition was -17% (inactive) in [2], -9.11% (inactive) in [4] and 3.67% (inactive) in test [11]. For the same compound, the Potency result in [3], in test [8], in test [9] and in test [12] was “inactive” in each case. Besides, the activity, negative = inhibition in test [5] was -10.5% (inactive). Moreover, in [7], the outcome was inactive. Also, the max response in test [11] (setting [14]) was 9.96%; in [11] (setting [15]), 13.2%.
Regarding `COc1ccc(NC(=O)N2CCC3(CC2)CCN(C(=O)c2csnn2)CC3)cc1`, the Potency was > 11.4 µM (inactive) in test [1], 6.31 µM (active) in test [3] and > 46 µM (inactive) in test [6]. For the same compound, the activity change, negative = inhibition in [2] is -4.35% (inactive); in [4], 3.59% (inactive); in test [11], 8.17% (inactive). For the same compound, in test [5], the activity, negative = inhibition is -12% (inactive). Besides, in test [7], the result was inactive. The Potency entry in test [8], in test [9] and in [12] was “inactive” throughout. In addition, the max response in [11] (setting [14]) is 17.2%; in test [11] (setting [15]), 29.5%.
In the case of `COc1ccc(C(=O)N2CCC[C@@]3(CCN(C(=O)Nc4ccccc4)C3)C2)cc1`, the results for the Potency in [1], in [3] and in test [6] were > 11.4 µM (inactive), 15.8 µM (active) and > 46 µM (inactive), respectively. Also, the figures for the activity change, negative = inhibition in [2], in test [4] and in test [11] were -19.4% (inactive), 12.1% (inactive) and 10.7% (inactive), respectively. Also, the activity, negative = inhibition in test [5] was -4.43% (inactive). Moreover, the compound was called inactive in test [7]. The Potency result in [8], in test [9] and in test [12] was “inactive” throughout. For the same compound, the max response in test [11] (setting [14]) is 8.67%; in [11] (setting [15]), 24.1%.
For the compound `CC(=O)N1CCC2(CCCN(C(c3ccccc3)c3ccccc3)C2)CC1`, the Potency in test [1] is > 11.4 µM (inactive); in test [3], 15.8 µM (active); in test [6], > 46 µM (inactive); in test [10], 7.94 µM (active). Besides, the figures for the activity change, negative = inhibition in test [2], in [4] and in test [11] were -12.2% (inactive), 28.1% (inactive) and 6.41% (inactive), respectively. For the same compound, the activity, negative = inhibition in [5] is 17.6% (inactive). Moreover, the call in test [7] was inactive. Moreover, the Potency entry in test [8], in test [9] and in test [12] was “inactive” each time. In addition, the values for the max response in test [11] (setting [14]) and in test [11] (setting [15]) were 3.3% and 12.6%, respectively.
On to `COCC(=O)N1CCC2(CCCN(C(=O)Nc3ccc(OC)cc3)C2)CC1`, for which the Potency was > 11.4 µM (inactive) in test [1] and > 46 µM (inactive) in test [6]. Moreover, the activity change, negative = inhibition in test [2] is -3.98% (inactive); in test [4] it was 13.5% (inactive); in test [11] it was 5.43% (inactive). Moreover, the Potency entry in test [3], in test [8], in [9], in [13] and in test [12] was “inactive” throughout. Besides, in test [5], the activity, negative = inhibition was -3.45% (inactive). Also, the compound was called inactive in test [7]. The max response in test [11] (setting [14]) is 13.8%; in test [11] (setting [15]), 18.7%.
